# High-throughput results as filed in PubChem.
# Rin1-Abl PPI inh: human Rin1-Abl interaction inhibition; inhibition, % at 7.35 µM; AID 588664; 360,000 compounds, 0.4% hits; TR-FRET Rin1/Abl binding, biochemical; in the data active = inhibition above about 5%, passing the limit was not always enough
# pPAFAH inh: pPAFAH (human) enzyme inhibition. recombinant pPAFAH, FP-rhodamine probe fluorescence polarization. inhibition, % at 3.39 µM. 330,000 compounds, 1.5% hits. AID 463082;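 active = inhibition above the mean inhibition across the screen plus 3 SD, cut at about 25% in these data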;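 also: inhibitors block binding of the rhodamine activity-based probe so polarization drops; 0% = enzyme with DMSO and 100% = wells lacking pPAFAH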
# E coli Lon inh: inhibits E. coli Lon protease. P0A9M0. purified E. coli Lon protease, fluorescence polarization. inhibition, % at 7.94 µM. 360,000 compounds, 0.42% hits. AID 602123; in the data active = inhibition above about 13%, passing the limit was not always enough;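 also: 0% = enzyme with probe and DMSO and 100% = no enzyme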
# PAFAH1B3 inh: PAFAH1B3 (human) inhibition; Q15102; recombinant PAFAH1B3, FP-rhodamine probe, fluorescence polarization; inhibition, % at 3.39 µM; 340,000 compounds, 0.28% hits; AID 492972;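 active = inhibition above the screen-wide average of all tested compounds plus 3 SD, cut at about 25% in these data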;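 also: 0% = enzyme with DMSO only and 100% = wells lacking PAFAH1B3 protein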
# Target sequence (Q15102 whole entry, looked up): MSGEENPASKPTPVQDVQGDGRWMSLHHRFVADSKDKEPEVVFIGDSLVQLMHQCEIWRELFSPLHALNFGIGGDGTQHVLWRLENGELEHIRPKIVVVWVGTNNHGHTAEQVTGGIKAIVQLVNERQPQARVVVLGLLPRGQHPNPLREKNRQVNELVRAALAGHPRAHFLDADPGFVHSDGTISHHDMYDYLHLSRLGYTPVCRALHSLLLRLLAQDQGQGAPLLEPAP
# PAFAH2 FP inh: PAFAH2 (human) inhibition; Q99487; recombinant PAFAH2, FP-rhodamine activity probe, fluorescence polarization; inhibition, % at 3.39 µM; 340,000 compounds, 0.99% hits; AID 492956;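 active = inhibition above the mean over all tested compounds plus 3 SD, cut at about 30% in these data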;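 also: inhibitors block probe labeling of enzyme so polarization drops; 0% = enzyme with DMSO and 100% = wells lacking PAFAH2 protein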
# PAFAH1B2 FP inh: PAFAH1B2 (human) inhibition; P68402; recombinant PAFAH1B2, FP-rhodamine activity probe, fluorescence polarization; inhibition, % at 3.39 µM; 340,000 compounds, 1.2% hits; AID 492953;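 active = inhibition above the mean of all tested compounds plus 3 SD, cut at about 24% in these data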;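 also: 0% = enzyme with DMSO and 100% = wells lacking PAFAH1B2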
# Target sequence (P68402 whole entry, looked up): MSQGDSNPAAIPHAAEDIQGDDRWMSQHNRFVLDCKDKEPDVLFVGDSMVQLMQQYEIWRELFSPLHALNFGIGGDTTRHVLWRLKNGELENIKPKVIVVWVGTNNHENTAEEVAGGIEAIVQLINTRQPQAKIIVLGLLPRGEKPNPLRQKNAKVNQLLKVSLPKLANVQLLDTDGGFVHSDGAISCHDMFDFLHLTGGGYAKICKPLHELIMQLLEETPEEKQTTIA
# An asterisk follows results filed as active; . = not tested or not shown. In the library only some 3.1% were active in any assay of this set; here they are far more common.
SMILES,Rin1-Abl PPI inh,pPAFAH inh,E coli Lon inh,PAFAH1B3 inh,PAFAH2 FP inh,PAFAH1B2 FP inh
CC(C)(C)c1cc(=O)[nH]c(SCc2ccccc2Cl)n1,-0.7,26.9*,-2.8,4.5,15.7,12.0
CCOc1cc(C(=O)OCc2cccc(OC)c2OC)ccc1OCC(=O)N1CCOCC1,-1.3,32.5*,-10.9,-6.5,2.7,1.3
Cc1ccc2[nH]c(C(=O)O)c(NC(=O)[C@@H]3C[C@@H]3c3ccccc3)c2c1,0.1,6.8,2.2,2.6,6.7,30.8*
CCCCn1nc(C(=O)Nc2ccccc2N2CCCC2)c2ccccc2c1=O,0.4,-0.2,2.8,2.5,-6.9,3.1
C/C(CC(=O)Nc1ccc(N(C)C)cc1)=N\NC(=O)c1ccc(C(C)(C)C)cc1,-3.7,5.1,-0.3,9.9,36.8*,9.5
Cc1ccc(NC(=O)c2cc(=O)c3ccccc3o2)cc1,-0.6,2.1,-2.6,1.3,3.1,5.3
O=C(CSc1n[nH]c(=O)[nH]c1=O)c1ccc(Cl)cc1Cl,-1.2,0.3,-0.6,6.8,1.5,29.7*
NC1=C(Cl)C(=O)c2ccccc2C1=O,-9.8,.,-6.3,20.5,2.7,8.3
CC(Oc1ccc(F)cc1)C(=O)Nc1ccccc1C(=O)N1CCCCC1 (stereo unspecified),-0.9,-2.8,-15.8,1.4,-1.1,-3.3
COc1ccc(CC(=O)OCc2csc(CC(=O)Nc3ccc(C)cc3)n2)cc1,2.4,27.1*,-9.1,13.3,10.1,-2.6
CC(C)[C@H](NS(=O)(=O)c1ccccc1)C(=O)Nc1ccccc1N1CCOCC1,2.8,7.7,1.7,6.4,8.4,10.0
Cc1ccc(NS(=O)(=O)c2ccc(/C=C/C(=O)O)cc2)cc1Cl,1.4,28.8*,5.3,-2.9,9.7,14.4
COc1cc(OC)c(OC)cc1CNC(=O)c1cc(S(=O)(=O)N(C)c2ccccc2OC)ccc1C,-1.2,.,15.7,-1.1,2.8,3.3
CN(C)C=Nc1ccc([N+](=O)[O-])c2ccccc12,-4.4,.,-7.2,.,.,.
CCNC(=O)COC(=O)c1ccc(-n2nc(C)cc2C)cc1,2.2,7.0,-1.2,5.0,17.8,2.5
Cc1ccccc1C(=O)NNC(=S)Nc1cccc(C(F)(F)F)c1,0.8,11.5,4.3,3.9,-2.3,5.3
COc1ccc(OC)c(/C=C2\SC(=S)N(NS(=O)(=O)c3ccc(C)cc3)C2=O)c1,4.3,25.7*,-49.1,9.4,13.7,-0.5
Cc1ccsc1C(=O)OCC(=O)Nc1ccc(Cl)cc1C(F)(F)F,-2.5,32.6*,1.1,1.1,51.1*,2.7
COc1ccc2c(c1)CC/C2=N\OC(=O)c1cccc(C)c1,-1.3,4.0,10.0,1.0,-3.7,7.8
Cc1ccc(Cc2cnc(NC(=O)C3CCCO3)s2)cc1 (stereo unspecified),-1.6,10.2,-7.1,4.2,-1.3,28.3*
COC(=O)c1cc(NCc2cccs2)ccc1N1CCOCC1,-0.8,5.9,0.1,-5.0,13.1,5.1
CSCCC(NC(=O)c1ccccc1Br)C(=O)NNC(=O)c1ccncc1 (stereo unspecified),1.6,-2.5,-1.3,0.3,0.2,4.1
Cc1ccc(S(=O)(=O)N2[C@@H](c3ccc(Br)cc3)C(C(=O)O)=CC[C@H]2c2ccc(C(C)C)cc2)cc1,1.8,15.6,-6.3,-2.4,15.4,89.2*
COC(=O)C(Cc1ccccc1)NC(=O)CCC(=O)NC(C)CCc1ccccc1 (stereo unspecified),0.7,1.2,-4.2,2.2,-5.1,26.9*
CC1CCN(S(=O)(=O)c2cccc(C(=O)NCc3ccco3)c2)CC1,-3.8,2.8,2.7,3.1,6.2,24.5*
O=C(NCc1ccco1)C1(c2ccccc2)CCCC1,-4.7,6.0,-3.7,12.3,4.8,14.3
C#CCOCCOCCOCCNc1nc(N2CCN(C(=O)CCCCCCCCCCNC(=O)Cn3cc(C[C@@H](C)O)nn3)CC2)nc(N2CCN(C(=O)CCCCCCCCCCNC(=O)[C@H](CCCCN)n3cc(CCCC(=O)O)nn3)CC2)n1,6.4,25.3*,-14.4,-12.1,-4.5,-2.6
Cc1c(C)c(C)c(C(=O)c2ccc(NC(=O)c3ccccc3C(=O)O)cc2)c(C)c1C,-1.2,-0.6,6.4,141.1*,166.9*,108.5*
